Measurements: PubChem BioAssay AID624141 (Broad Institute, 2012)
Screen size: about 17,000 compounds; about 260 (1.5%) were called active.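 Rule for the calls: active = spot fluorescence over background with P-value below 7% in all four replicate spots, showing protein binding; inactive = the rest.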 Shown is part of a subset that was picked to be rich in actives.

target: Myc proto-oncogene protein (Homo sapiens) (UniProt P01106); assay: small molecules binding His-tagged c-Myc – biochemical, small molecule microarray, anti-His fluorescence, primary screen (AID 624141)
Sequence (P01106 whole entry, looked up): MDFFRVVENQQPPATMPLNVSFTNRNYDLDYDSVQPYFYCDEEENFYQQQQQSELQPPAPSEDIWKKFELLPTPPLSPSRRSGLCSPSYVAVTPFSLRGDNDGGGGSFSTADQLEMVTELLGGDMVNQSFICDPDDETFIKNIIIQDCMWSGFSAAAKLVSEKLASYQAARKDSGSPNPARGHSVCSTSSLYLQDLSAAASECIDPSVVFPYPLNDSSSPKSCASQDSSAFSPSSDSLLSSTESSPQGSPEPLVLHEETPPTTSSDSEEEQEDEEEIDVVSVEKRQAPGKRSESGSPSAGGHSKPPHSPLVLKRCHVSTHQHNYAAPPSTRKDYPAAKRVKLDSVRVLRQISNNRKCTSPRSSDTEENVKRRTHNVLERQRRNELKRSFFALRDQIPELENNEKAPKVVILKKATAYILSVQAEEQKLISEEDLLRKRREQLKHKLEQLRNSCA

outcome, active:
COc1ccc2ccccc2c1CNCc1ccccn1, C[C@@H]1CCCCO[C@@H](CN(C)C(=O)Cc2ccccc2)[C@H](C)CN([C@@H](C)CO)C(=O)c2cc(NC(=O)Nc3ccc(F)cc3)ccc2O1

outcome, inactive:
O=C(CN1CCOCC1)Nc1ccc(S(=O)(=O)N2CCCC2)cc1, CCOc1ccc(NC(=O)C2CC(=O)n3c(nc4ccccc43)N2)cc1 (stereo not drawn), C[C@H]1CCCCO[C@@H](CN(C)C(=O)c2ccccc2)[C@@H](C)CN([C@@H](C)CO)C(=O)c2cc(NS(=O)(=O)c3ccccc3)ccc2O1, O=C(NCc1ccco1)c1nc2ncccn2n1, NC(=O)C1=C[C@H](c2csc3ccccc23)C[C@H](OCc2ccc(CO)cc2)O1, O=C(Nc1ccc(Cl)cc1C(=O)NCc1ccco1)c1ccco1, CS(=O)(=O)N(CC(=O)Nc1ccc(C(N)=O)cc1)c1cccc(C(F)(F)F)c1, Cc1noc(C)c1S(=O)(=O)Nc1cccc2c1O[C@@H](CN(C)S(=O)(=O)c1cn(C)cn1)[C@@H](C)CN([C@H](C)CO)C2=O, C[C@@H]1CN([C@H](C)CO)C(=O)c2cccc(NC(=O)Nc3ccc4c(c3)OCO4)c2O[C@H]1CN(C)S(=O)(=O)c1ccccc1, CC(C)NC(=O)N(C)C[C@@H]1OCCCC[C@@H](C)Oc2ccc(NC(=O)Nc3ccccc3)cc2C(=O)N([C@H](C)CO)C[C@@H]1C, C[C@@H]1CCCCO[C@@H](CN(C)C(=O)c2ccccc2)[C@@H](C)CN([C@@H](C)CO)C(=O)c2cc(NS(=O)(=O)c3ccccc3)ccc2O1, C[C@@H]1CCCCO[C@H](CN(C)C(=O)Cc2ccccc2)[C@H](C)CN([C@H](C)CO)C(=O)c2cc(NS(=O)(=O)c3cn(C)cn3)ccc2O1, CC(C)C[C@](O)(C(=O)OCc1ccc(O[C@@H]2O[C@H](CO)[C@@H](O)[C@H](O)[C@H]2O)cc1)[C@H](O)C(=O)OCc1ccc(O[C@@H]2O[C@H](CO)[C@@H](O)[C@H](O)[C@H]2O)cc1, COc1ccc(S(=O)(=O)N(C)C[C@@H]2Oc3ccc(NC(=O)CCC(F)(F)F)cc3C(=O)N([C@@H](C)CO)C[C@H]2C)cc1, COC(=O)C1=CO[C@@H](O[C@@H]2O[C@H](CO)[C@@H](O)[C@H](O)[C@H]2O)[C@@H]2[C@@H](C)[C@@H](OC(=O)C3=CO[C@@H](O[C@@H]4O[C@H](CO)[C@@H](O)[C@H](O)[C@H]4O)[C@@H]4[C@@H](C)[C@@H](OC(C)=O)C[C@H]34)C[C@H]12, C[C@@H]1CN([C@H](C)CO)C(=O)c2cc(NS(=O)(=O)c3cn(C)cn3)ccc2O[C@@H](C)CCCCO[C@H]1CN(C)C, CNC[C@@H]1Oc2c(NC(=O)Nc3ccccc3)cccc2C(=O)N([C@@H](C)CO)C[C@@H]1C, C/C(=C\CC[C@H](CO)[C@@H]1CC[C@]2(C)C3=C(CC[C@@]12C)[C@@]1(C)CCC(=O)C(C)(C)C1CC3)C(=O)O (stereo partly drawn), CN(C)c1nc(N)nc(CSc2ccccn2)n1, COC(=O)c1cc(C)sc1NC(=S)Nc1ncn(Cc2ccc(F)cc2Cl)n1, CC(C)NC(=O)N(C)C[C@H]1Oc2ccc(NC(=O)CCC(F)(F)F)cc2CC(=O)N([C@@H](C)CO)C[C@@H]1C, C[C@@H]1CN([C@H](C)CO)C(=O)c2cc(NS(=O)(=O)c3ccccc3)ccc2O[C@@H](C)CCCCO[C@@H]1CN(C)C(=O)CCC(F)(F)F, C[C@H]1CN([C@@H](C)CO)C(=O)c2cc(NS(=O)(=O)c3ccccc3)ccc2O[C@@H]1CN(C)C(=O)NC1CCCCC1, COc1cc(O)c2c(=O)c(O[C@@H]3O[C@@H](CO)[C@H](O)[C@H]3O[C@@H]3O[C@@H](C)[C@H](O)[C@@H](O)[C@H]3O)c(-c3ccc(O)cc3)oc2c1, C=CC1c2cc(O)c(OC)cc2CCN1Cc1cccc(OC(F)(F)F)c1 (stereo not drawn), CCn1c(SCC(=O)Nc2sc3c(c2C#N)CCCC3)nnc1-c1ccccc1O, C[C@H]1CN([C@@H](C)CO)C(=O)c2cccc(NC(=O)Nc3ccccc3)c2O[C@@H]1CN(C)S(=O)(=O)c1ccc(F)cc1, COc1ccc(S(=O)(=O)N(C)C[C@H]2Oc3c(NC(=O)C4CCOCC4)cccc3C(=O)N([C@@H](C)CO)C[C@@H]2C)cc1, CNC[C@H]1OCCCC[C@@H](C)Oc2ccc(NC(=O)c3ccccc3)cc2C(=O)N([C@@H](C)CO)C[C@H]1C, C[C@@H]1CN([C@H](C)CO)C(=O)CCCn2nncc2CO[C@@H]1CN(C)Cc1ccc2c(c1)OCCN2C, COC(=O)COc1c(Sc2ccc([N+](=O)[O-])cc2)c(C)nn1-c1ccccc1
